Source: PubChem BioAssay (several laboratories)
An excerpt weighted towards active compounds, which were near 0.68% of everything screened.
Mtb betalactam: beta-lactam sensitization of Mtb H37Rv. M. tuberculosis H37Rv growth with meropenem, percent inhibition. inhibition, % at 25 µM. 330,000 compounds, 0.27% hits. AID 434955; call rule not given here;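 further: growth measured after seven days incubation then overnight dye step; 0% = bacteria only wells and 100% = bacteria with antibiotic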
Mtb hypoxia rep: Mtb hypoxia fluorescent reporter inhibition | 300,000 compounds, 0.1% hits | M. tuberculosis hypoxia-regulated fluorescent reporter, fluorescence | fluorescence inhibition, % (test concentration not listed) | AID 1159583; in the data active means fluorescence inhibition mostly above about 23%, no sharp cut-off; inactive means mostly below about 17%
UGM FP inh: inhibitors of M. tuberculosis UDP-galactopyranose mutase | P9WIQ1 | purified UGM, fluorescence polarization probe displacement | inhibition, % at 10 µM | 320,000 compounds, 0.06% hits; in the data active means inhibition above about 10%, passing the limit was not always enough; inconclusive means no clear call, values can overlap the other calls
Target sequence (P9WIQ1 whole entry, looked up): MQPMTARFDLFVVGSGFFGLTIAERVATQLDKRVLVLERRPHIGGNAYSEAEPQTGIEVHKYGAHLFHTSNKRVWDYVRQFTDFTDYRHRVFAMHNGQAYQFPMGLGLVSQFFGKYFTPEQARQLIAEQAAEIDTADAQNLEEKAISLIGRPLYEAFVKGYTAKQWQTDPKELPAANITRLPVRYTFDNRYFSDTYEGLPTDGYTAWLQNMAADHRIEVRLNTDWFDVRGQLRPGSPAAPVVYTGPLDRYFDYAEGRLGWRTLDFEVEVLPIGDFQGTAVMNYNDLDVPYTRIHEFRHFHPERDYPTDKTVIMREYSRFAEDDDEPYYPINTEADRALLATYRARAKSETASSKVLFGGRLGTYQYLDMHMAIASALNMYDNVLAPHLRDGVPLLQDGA
RN4220 kill: kills Staphylococcus aureus RN4220; S. aureus RN4220 growth, OD600, 16 h; inhibition, % (concentration not given with the values); 330,000 compounds, 0.33% hits; in the data active means inhibition above about 85%;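 further: plate controls were untreated cells for no effect and reference antibiotic for full effect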
Rv3671c protease: inhibits the M. tuberculosis serine protease Rv3671c; inhibition, % at 5.96 µM; 320,000 compounds, 0.048% hits; AID 2606; in the data active means inhibition above about 38%;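 further: extracellular domain of Rv3671c used as enzyme; 0% = enzyme with DMSO and 100% = no enzyme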
ugtP null kill: growth inhibition of S. aureus ugtP deletion strain. S. aureus RN4220 ugtP deletion, OD600 growth, 16 h. growth inhibition, % (concentration not given with the values). 330,000 compounds, 0.54% hits. AID 1259309; in the data active means growth inhibition above about 68%;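 further: plate controls were untreated wells for no effect and antibiotic for full effect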
An asterisk follows results filed as active; ? = inconclusive; nt = no result given.

SMILES | Mtb betalactam | Mtb hypoxia rep | UGM FP inh | RN4220 kill | Rv3671c protease | ugtP null kill
FC(F)(F)c1cnc(NNC(=S)Nc2ccc(Cl)cc2)c(Cl)c1 | 0 | -6 | 3 | 92* | 12 | 70
COc1ccccc1C1CC(=O)Oc2cc(C)c(Br)c(C)c21 (stereo not given) | nt | 8 | nt | -3 | nt | 86*
CC1CCN(CCC2CCCN2S(=O)(=O)c2cccc(O)c2)CC1 (stereo not given) | nt | 2 | nt | 5 | nt | -2
N#Cc1ccccc1COc1ccc(C=CC(=O)O)cc1 | nt | 5 | nt | 3 | nt | -7
COc1ccccc1C(=O)NC(=S)Nc1ccccc1N1CCCC1 | ? | nt | 2 | nt | -63 | nt
Cc1[nH]c2ccccc2c1C(=O)COC(=O)c1ccc([N+](=O)[O-])s1 | 100 | 2 | -6 | 90* | -3 | 96*
CCCCCCN1C=CC=C/C1=C\C=C(C#N)C#N | 19 | 0 | 16* | 4 | 2 | 2
Oc1ccc(CC2CNCCN2CCc2cccc(F)c2)cc1 (stereo not given) | nt | 6 | nt | 0 | nt | -3
CC1CCC(C(C)C)C(OC(=O)C[n+]2cc(-c3ccc(Cl)cc3)n3c2CCC3)C1 (stereo not given) | -12 | nt | 3 | 101* | -6 | 101*
CCN(c1cccc(C)c1)c1nc2ccsc2c(=O)s1 | 4 | 4 | 0 | -3 | 6 | 88*
COc1cccc(C2CC=C(C(=O)O)C(c3ccccc3F)N2S(=O)(=O)c2ccc(C)cc2)c1 (stereo not given) | nt | 6 | nt | 25 | nt | 27
Cc1[nH]n(-c2ccccc2)c(=O)c1/C=N/Nc1nncc(-c2ccccc2)n1 | 3 | nt | 2 | nt | 9 | nt
CC=C(C)C(=O)OC(c1cc2ccc(=O)oc2cc1OC)C(O)C(C)(C)O (stereo not given) | nt | 9 | nt | 7 | nt | -7
CCN1C(=O)C2C(c3ccc(-c4ccc(C(C)=O)cc4)c(OC)c3)N[C@@](Cc3ccccc3)(C(=O)OC)C2C1=O (stereo not given in full) | nt | 9 | nt | 7 | nt | 16
Cc1ccccc1NC1=C/C(=N\S(=O)(=O)c2cccs2)c2ccccc2C1=O | 94 | 6 | 4 | 99* | -195 | 88*
CC(=O)NC(C)c1nc2ccccc2n1CCCN1CCN(c2nc(-c3ccc(C)cc3)cs2)CC1 (stereo not given) | nt | 5 | nt | 3 | nt | 7
COc1ccc(C(=O)c2c(C(F)(F)F)oc3c2C(=O)c2ccccc2C3=O)cc1 | 68 | nt | 1 | 94* | -65 | 33
CC(C)=CCC12Oc3cc(O)ccc3C1(O)Oc1cc(O)c([C@H]3C=C(C)CC(c4ccc(O)cc4O)[C@H]3C(=O)c3ccc(O)cc3O)c(O)c1C2=O (stereo not given in full) | -1 | nt | 0 | 96* | -45 | 100*
CCOc1ccc2[nH]c(SCC(=O)OC)c([N+](=O)[O-])c2c1 | 90 | 22 | 1 | 3 | 0 | 2
CC1C=C(C(=O)NC2CC2)OC(OCc2ccc(CO)cc2)C1 (stereo not given) | nt | 5 | nt | 8 | nt | 0
CC1CN(C(C)CO)C(=O)c2cccc(NC(=O)Cc3ccccc3)c2OC1CN(C)S(C)(=O)=O (stereo not given) | nt | 11 | nt | 5 | nt | 11
c1ccc(C2OC3c4cccc5cccc(c45)C3N2c2ccccc2)cc1 (stereo not given) | -8 | 0 | 0 | -6 | -14 | 84*
O=[N+]([O-])c1ccc(O)c(C=NNc2ccc(S(=O)(=O)O)cc2)c1 | nt | 15 | nt | 89* | nt | 72
COc1ccc(C2CC(=O)C=C(c3cccc(C(C)C)c3)C2)cc1OC (stereo not given) | nt | 1 | nt | -4 | nt | -1
Cc1ccc(Oc2nc3ccccc3n3cccc23)cc1 | 3 | nt | 0 | -10 | -6 | 96*
SMILES | Mtb betalactam | Mtb hypoxia rep | UGM FP inh | RN4220 kill | Rv3671c protease | ugtP null kill
O=C(OCC(=O)c1ccc(Cl)cc1Cl)c1ccccn1 | 4 | 30* | -3 | 8 | 6 | 10
NC(=O)c1snnc1-c1ccccc1 | -5 | -13 | 0 | 2 | 1 | -2
O=C(OCCCOC(=O)c1ccc([N+](=O)[O-])o1)c1ccc([N+](=O)[O-])o1 | 100 | 71* | -2 | 2 | -16 | 4
O=C(OCCN1C(=O)c2ccccc2C1=O)c1cc(S(=O)(=O)N2CCOCC2)ccc1Cl | -1 | nt | 1 | 5 | -1 | 3
CC1=CC(=O)C(C(C)C)=CC1=NOC(=O)c1cccc([N+](=O)[O-])c1 | nt | 5 | nt | 6 | nt | -2
Cc1c(CCOC(=O)CC23CC4CC(CC(C4)C2)C3)sc[n+]1CC(=O)c1ccccc1 | 79 | 7 | 2 | -2 | 3 | 16
Nc1nonc1-n1nnc(C(=O)NN=Cc2ccc(OCc3ccccc3F)cc2)c1CNc1ccccc1 | nt | 6 | nt | 6 | nt | -10
CCN1/C(=C/C=C/C=C/C=C/c2sc3ccccc3[n+]2CC)Sc2ccccc21 | 6 | -2 | 0 | 92* | -58 | 98*
Cc1cccc(C(=O)CC(=O)c2cc(Cl)ccc2O)c1 | 3 | 11 | -1 | 100* | 4 | 100*
CCCCCCCCCCCCCCCC(=O)OC(CC(=O)O)C[N+](C)(C)C (stereo not given) | 0 | 1 | nt | 42 | -5 | 99*
Cc1ccc(NC2=C(NC(=O)c3ccccc3)C(=O)c3ccccc3C2=O)cc1Cl | 88 | 7 | -1 | 86* | -69 | 88*
CCn1cc(C(=O)O)c(=O)c2cc(F)c(N3CCN(S(=O)(=O)c4ccc(NC(=O)OC)cc4)CC3)cc21 | 47 | 7 | 0 | 97* | -2 | 100*
O=C1CCCN1CCCN=c1c([N+](=O)[O-])nn(-c2ccc(Cl)cc2)n1O | nt | 46* | nt | 64 | nt | 62
CCOC(=O)C1=C(NC(=S)NC(=O)c2ccccc2)c2ccccc2CC1(C)CC (stereo not given) | 12 | -3 | 1 | -3 | -2 | -25
COc1ccc(-c2c(C)oc3ccc(C)cc23)cc1 | 1 | 2 | 0 | 6 | -5 | 84*
COC(=O)[C@]1(C)NC(c2ccc(SC3CCCCC3)cc2)C2C(=O)N(C)C(=O)C21 (stereo not given in full) | nt | -4 | nt | -1 | nt | -5
O=C(c1cccs1)N1CCN(CC=Cc2ccccc2)CC1 | nt | 1 | nt | -2 | nt | 4
C#CCOCCOCCOCCNc1nc(N2CCN(C(=O)C(CCC(=O)O)n3cc(C(N)C(C)CC)nn3)CC2)nc(N2CCN(C(=O)C(CCC(=O)O)n3cc(C(N)C(C)CC)nn3)CC2)n1 (stereo not given) | nt | 3 | nt | 4 | nt | 0
O=C(NN=Cc1ccc(-c2cccc(C(F)(F)F)c2)o1)c1ccccc1Br | nt | 6 | nt | 11 | nt | 90*
O=C(c1nnsc1S(=O)c1ccc(Cl)cc1)N1CCOCC1 (stereo not given) | nt | nt | nt | 95* | nt | 101*
CCc1sc(N(C(=O)Cc2ccccc2)c2ccccc2F)nc1-c1ccc(C)cc1 | -2 | 5 | 2 | -11 | 5 | 85*
CCCCOC(=O)Nc1sc2c(c1C(=O)OC)CCC2 | -10 | 2 | 2 | 7 | 6 | 92*
C=CCN1C(=O)c2cccc3c(N4CCCCC4)ccc(c23)C1=O | 3 | -1 | 7 | 4 | -5 | 7
O=C(Nc1ccc(Cl)c(Cl)c1)OCc1cccnc1 | 16 | 9 | 2 | 100* | -119 | 100*
CCC(=O)Nc1cccc(C2=NOC3(C2)CC(C(N)=O)N(C(=O)C2(C)CC2)C3)c1 (stereo not given) | nt | 2 | nt | 6 | nt | 2
